From PubChem BioAssay
Records with an inconclusive call do not appear. Activity calls are given as the source filed them.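 The calls were made as follows, unless noted: active = normalized viability below 100% at a tested concentration; inactive = the rest.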

Key:
[1] = viability loss in pontine glioma line – cell-based, SU-DIPG-XVII, MIPE5.0, CellTiter-Glo, qHTS, dose response (AID 1347060; cut-off not given, nearly all actives have AC50 up to about 26 µM;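 as to AC50: cells exposed to compound for 48 hours before viability readout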); details: CellTiter-Glo ATP luminescence
[2] = viability loss in pontine glioma line – cell-based, SU-DIPG-XIII, MIPE4.0, CellTiter-Glo, qHTS, dose response (AID 1347061; cut-off not given, nearly all actives have AC50 up to about 37 µM;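 also: cells exposed to compound for 48 hours before readout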); details: CellTiter-Glo ATP luminescence
[3] = viability loss in pontine glioma line – cell-based, SU-DIPG-XIII, MIPE5.0, CellTiter-Glo, qHTS, dose response (AID 1347064; cut-off not given, nearly all actives have AC50 up to about 23 µM;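 as to AC50: cells exposed to compound for 48 hours before the viability read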); details: CellTiter-Glo ATP luminescence
[4] = viability loss in pontine glioma line – cell-based, SU-DIPG-XXV, MIPE5.0, CellTiter-Glo, qHTS, dose response (AID 1347065; cut-off not given, nearly all actives have AC50 up to about 26 µM;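 also: cells exposed to compound for 48 hours before ATP readout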); details: CellTiter-Glo ATP luminescence
[5] = JHH-DIPG-1 glioma cell viability, MIPE5.0 library, CellTiter-Glo luminescence, qHTS (AID 1347067; cut-off not given, nearly all actives have AC50 up to about 26 µM;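 also: cells exposed to compound for 48 hours before readout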); details: JHH-DIPG-1 glioma viability, CellTiter-Glo ATP luminescence
[6] = growth inhibition of DIPG cells – cell-based, MIPE5.0 library, qHTS (AID 1347068; cut-off not given, nearly all actives have IC50 up to about 30 µM;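 as to IC50: cells exposed to compound for 48 hours before viability readout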); details: SU-DIPG-XXV viability
[7] = viability loss in pontine glioma line – cell-based, SU-DIPG-IV, MIPE4.0, CellTiter-Glo, qHTS, dose response (AID 1347063; cut-off not given, nearly all actives have AC50 up to about 30 µM;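 also: compound exposure lasted 48 hours before the viability readout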); details: CellTiter-Glo ATP luminescence
[8] = growth inhibition of DIPG cells – cell-based, MIPE4.0 library, CellTiter-Glo luminescence, qHTS (AID 1347066; cut-off not given, nearly all actives have AC50 up to about 30 µM;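 also: cells exposed to compound for 48 hours before readout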); details: SU-DIPG-VI viability, CellTiter-Glo ATP luminescence
[9] = compounds altering HSF1 focus formation in cells – imaging, Selleck Cancer Library (AID 1347162; in the data active = plate-normalised HSF1 focus index below about 0.46); details: human cells, HSF1 nuclear foci imaging, at 10 µM; SSMD: measured here: HSF1 foci SSMD mean; cell count: measured here: cell number; plate-normalised HSF1 focus index: stronger effect = lower value
[10] = viability loss with induced miR-34 in A549 – imaging, A549 dox-inducible miR-34, nuclei and caspase counts, primary screen (AID 1347080;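 active = compounds whose cell count with miR-34 switched on is under 0.7 times the count with it off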); details: A549 miR-34 inducible, Hoechst nuclei count, 48 h
[11] = MELAS cybrid and Rieske KO viability enhancers – cell-based, MELAS cybrids, Rieske KO mouse fibroblasts, CellTiter-Glo, primary screen (AID 1508586;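 active = mean z-score across replicates of 1.96 or higher in either the MELAS or the Rieske mutant cell line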;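 also: z relative to plate mean and SD of compound and empty wells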); details: low glucose
[12] = drug combination growth inhibition, ovarian cancer – cell-based, oncology-focused library, rucaparib conditional, profiling panel (AID 1508598); details: patient-derived ovarian cancer cells, CellTiter-Glo viability, 144 h, stronger effect = lower value
[13] = stronger effect = lower value, cell number ratio, induced over uninduced
[14] = measured here: relative caspase fold change +Dox/-Dox
[15] = measured here: total cells with miR-34 induction, stronger effect = lower value
[16] = measured here: total cells without miR-34 induction
[17] = MELAS cybrid survival, CellTiter-Glo 48 h, stronger effect = higher value
[18] = Rieske KO mouse fibroblast survival, CellTiter-Glo 72 h
[19] = at 0.000305 µM, OCI-C5x cells, with rucaparib 10 µM, 100% = cells with rucaparib alone
[20] = at 0.000305 µM, OCI-C5x cells, without rucaparib
[21] = at 0.000305 µM, OCI-P5x cells, with rucaparib 20 µM, 100% = cells with rucaparib alone
[22] = at 0.000305 µM, OCI-P5x cells, without rucaparib
[23] = at 0.00122 µM, OCI-C5x cells, with rucaparib 10 µM, 100% = cells with rucaparib alone
[24] = at 0.00122 µM, OCI-C5x cells, without rucaparib
[25] = at 0.00122 µM, OCI-P5x cells, with rucaparib 20 µM, 100% = cells with rucaparib alone
[26] = at 0.00122 µM, OCI-P5x cells, without rucaparib
[27] = at 0.00488 µM, OCI-C5x cells, with rucaparib 10 µM, 100% = cells with rucaparib alone
[28] = at 0.00488 µM, OCI-C5x cells, without rucaparib
[29] = at 0.00488 µM, OCI-P5x cells, with rucaparib 20 µM, 100% = cells with rucaparib alone
[30] = at 0.00488 µM, OCI-P5x cells, without rucaparib
[31] = at 0.0195 µM, OCI-C5x cells, with rucaparib 10 µM, 100% = cells with rucaparib alone
[32] = at 0.0195 µM, OCI-C5x cells, without rucaparib
[33] = at 0.0195 µM, OCI-P5x cells, with rucaparib 20 µM, 100% = cells with rucaparib alone
[34] = at 0.0195 µM, OCI-P5x cells, without rucaparib
[35] = at 0.0781 µM, OCI-C5x cells, with rucaparib 10 µM, 100% = cells with rucaparib alone
[36] = at 0.0781 µM, OCI-C5x cells, without rucaparib

NC(=O)c1c(OCc2c(F)cc(Br)cc2F)nsc1NC(=O)NCCCCN1CCCC1
active: AC50 [1] 4.68 µM | AC50 [2] 6.62 µM | AC50 [3] 3.32 µM | AC50 [4] 3.32 µM | AC50 [5] 18.6 µM | IC50 [6] 23.5 µM

Cc1n[nH]c(C)c1Cc1sc2c(c1C(=O)N1C[C@H](O)CO1)c(=O)n(C)c(=O)n2CC(C)C
inactive: outcome [1] | outcome [2] | outcome [7] | outcome [8] | outcome [5] | outcome [6]

CCC(=O)N1CCN(c2ccc(-n3c(=O)ccc4cnc5ccc(-c6cnc7ccccc7c6)cc5c43)cc2C(F)(F)F)CC1
inactive: plate-normalised HSF1 focus index [9] 1.1
1.96: SSMD [9]
7220: cell count [9]
active: AC50 [1] 0.0456 µM | AC50 [2] 1.32 µM | AC50 [7] 0.0662 µM | AC50 [3] 0.162 µM | AC50 [4] 0.0811 µM

C[C@]12CC[C@@H]3c4ccc(O)cc4CC[C@H]3[C@@H]1[C@@H](O)[C@@H](O)[C@@H]2O
inactive: outcome [1] | outcome [2] | outcome [7] | outcome [8] | outcome [5] | outcome [6]

Cc1c[nH]c(/C=C2\C(=O)Nc3ccccc32)c1CCC(=O)O
active: AC50 [1] 14.8 µM | AC50 [2] 5.9 µM | AC50 [4] 10.5 µM | AC50 [5] 16.6 µM
inactive: outcome [8]

Cc1cc(C(=O)N2CCN(c3cccc(Cl)c3)CC2)n(-c2ccccc2)n1
inactive: outcome [2] | outcome [8]
active: AC50 [1] 7.42 µM | AC50 [4] 9.34 µM

CN[C@@H](C)C(=O)N[C@H]1CN(C(=O)CC(C)C)CC[C@H]2CC[C@@H](C(=O)NC(c3ccccc3)c3ccccc3)N2C1=O
inactive: outcome [1] | outcome [2] | outcome [4] | outcome [8] | outcome [5] | outcome [6] | plate-normalised HSF1 focus index [9] 1.1
7260: cell count [9]
2.71: SSMD [9]

Nc1nc(=O)n([C@H]2C[C@H](O)[C@@H](CO)O2)cc1F
inactive: outcome [1] | outcome [2] | outcome [7] | outcome [4] | outcome [8] | outcome [5] | outcome [6]

COc1cc(C(C)C)c2c(c1)S(=O)(=O)N(COc1cc(=O)n3cccc(OCCN4CCCCC4)c3n1)C2=O
inactive: outcome [2]
active: AC50 [1] 23.5 µM | AC50 [4] 20.9 µM

N#CC1(c2ccc(NC(=O)c3cccnc3NCc3ccncc3)cc2)CCCC1
0.694: z-score [11, 18]
1.08: fold change [10, 14]
inactive: outcome [1] | outcome [2] | outcome [3] | outcome [4] | outcome [8] | outcome [5] | outcome [6] | fold change [10, 13] 0.862 | z-score [11, 17] -0.704
7700: cell count [10, 16]
6630: cell count [10, 15]

CS(=O)(=O)N1CCN(Cc2cc3nc(-c4cccc5[nH]ncc45)nc(N4CCOCC4)c3s2)CC1
6530: cell count [9]
0.859: fold change [10, 14]
1570: cell count [10, 16]
inactive: fold change [10, 13] 0.864 | plate-normalised HSF1 focus index [9] 0.899 | viability [12, 19] 111% | viability [12, 20] 127% | viability [12, 23] 121% | viability [12, 24] 119% | viability [12, 27] 109% | viability [12, 28] 120% | viability [12, 31] 111% | viability [12, 32] 118% | viability [12, 35] 114% | viability [12, 36] 108% | viability ([12]; at 0.313 µM, OCI-C5x cells, with rucaparib 10 µM, 100% = cells with rucaparib alone) 105% | viability ([12]; at 0.313 µM, OCI-C5x cells, without rucaparib) 107% | viability ([12]; at 1.25 µM, OCI-C5x cells, with rucaparib 10 µM, 100% = cells with rucaparib alone) 125% | viability ([12]; at 1.25 µM, OCI-C5x cells, without rucaparib) 123% | viability ([12]; at 5 µM, OCI-C5x cells, with rucaparib 10 µM, 100% = cells with rucaparib alone) 114% | viability ([12]; at 5 µM, OCI-C5x cells, without rucaparib) 120%
1360: cell count [10, 15]
active: AC50 [1] 1.18 µM | AC50 [2] 5.26 µM | AC50 [7] 0.166 µM | AC50 [3] 1.32 µM | AC50 [4] 0.661 µM | IC50 [6] 4.17 µM | z-score [11, 17] 3.74 | viability [12, 21] 98.9% | viability [12, 22] 94.9% | viability [12, 25] 98.2% | viability [12, 26] 92.1% | viability [12, 29] 94.4% | viability [12, 30] 93.2% | viability [12, 33] 96.3% | viability [12, 34] 87.5% | viability ([12]; at 0.0781 µM, OCI-P5x cells, with rucaparib 20 µM, 100% = cells with rucaparib alone) 92.7% | viability ([12]; at 0.0781 µM, OCI-P5x cells, without rucaparib) 88.1% | viability ([12]; at 0.313 µM, OCI-P5x cells, with rucaparib 20 µM, 100% = cells with rucaparib alone) 72.6% | viability ([12]; at 0.313 µM, OCI-P5x cells, without rucaparib) 78.2% | viability ([12]; at 1.25 µM, OCI-P5x cells, with rucaparib 20 µM, 100% = cells with rucaparib alone) 82.3% | viability ([12]; at 1.25 µM, OCI-P5x cells, without rucaparib) 82.1% | viability ([12]; at 5 µM, OCI-P5x cells, with rucaparib 20 µM, 100% = cells with rucaparib alone) 54.2% | viability ([12]; at 5 µM, OCI-P5x cells, without rucaparib) 70.8%
-1.97: SSMD [9]
1: z-score [11, 18]

CO[C@H]1C[C@@H]2CC[C@@H](C)[C@@](O)(O2)C(=O)C(=O)N2CCCC[C@H]2C(=O)O[C@H]([C@H](C)C[C@@H]2CC[C@@H](OP(C)(C)=O)[C@H](OC)C2)CC(=O)[C@H](C)/C=C(\C)[C@@H](O)[C@@H](OC)C(=O)[C@H](C)C[C@H](C)/C=C/C=C/C=C/1C
active: AC50 [1] 18.6 µM | AC50 [7] 23.5 µM | AC50 [4] 16.6 µM | AC50 [5] 20.9 µM
inactive: outcome [2]

NC1=N[C@@]2(c3cc(NC(=O)c4ccc(F)cn4)ccc3F)COC[C@H]2CS1
inactive: outcome [1] | outcome [2] | outcome [4] | outcome [8] | outcome [5] | outcome [6]

C/C=C/C[C@@H](C)C(=O)[C@H]1C(=O)N[C@@H](C(C)C)C(=O)N(C)CC(=O)N(C)[C@@H](CC(C)C)C(=O)N[C@@H](C(C)C)C(=O)N(C)[C@@H](CC(C)C)C(=O)N[C@@H](C)C(=O)N[C@H](C)C(=O)N(C)[C@@H](CC(C)C)C(=O)N(C)[C@@H](CC(C)C)C(=O)N(C)[C@@H](C(C)C)C(=O)N1C
active: AC50 [1] 8.11 µM | AC50 [2] 18.7 µM | AC50 [4] 5.74 µM

Nc1cccc2c1C(=O)N(C1CCC(=O)NC1=O)C2=O (stereo not drawn)
9490: cell count [10, 16]
8200: cell count [10, 15]
0.628: z-score [11, 18]
0.842: fold change [10, 14]
inactive: outcome [1] | outcome [2] | outcome [7] | outcome [8] | outcome [5] | fold change [10, 13] 0.865 | z-score [11, 17] 0.05 | viability [12, 19] 110% | viability [12, 20] 124% | viability [12, 21] 110% | viability [12, 22] 127% | viability [12, 23] 109% | viability [12, 24] 124% | viability [12, 25] 107% | viability [12, 26] 125% | viability [12, 27] 112% | viability [12, 28] 121% | viability [12, 29] 102% | viability [12, 30] 118% | viability [12, 31] 115% | viability [12, 32] 125% | viability [12, 33] 105% | viability [12, 34] 114% | viability [12, 35] 117% | viability [12, 36] 112%
active: AC50 [4] 0.00118 µM
